From PubChem BioAssay
Activity calls are given as the source filed them.

How the values were obtained:
[1] = optical density shifts of acrAB sulA E. coli – strain DRC41, OD650, 48 h, E. coli filamentation inducer project, primary screen (AID 1152); settings: higher = more signal, called active from +8 up or from −8 down;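 also: E. coli MC1000 strain DRC41 lacking acrAB efflux pump and sulA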
[2] = probe aLefty1 binding on compound microarray – biochemical, small-molecule microarray, 635/667 nm fluorescence, primary screen (AID 1153); settings: higher = more signal;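 also: score merges spot fluorescence with signal-to-noise ratio from the scanned slide images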
[3] = plasmodial surface anion channel blockers, osmotic lysis – cell-based, P. falciparum Indochina, OD700, 1 h, primary screen (AID 1154); settings: P. falciparum Indochina infected RBC osmotic lysis, higher = more signal, called active from +8 up or from −8 down
[4] = plasmodial surface anion channel blockers, osmotic lysis – cell-based, P. falciparum Indochina, OD700, 2 h, primary screen (AID 1155);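 also: lysis reports solute entry through the parasite surface anion channel PSAC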; settings: P. falciparum Indochina infected erythrocytes, higher = more signal, called active from +8 up or from −8 down
[5] = changes in parasitized red cell lysis, either direction – P. falciparum Indochina, OD700, 3 h, PSAC antagonist project, primary screen (AID 1156); settings: P. falciparum-infected erythrocytes, osmotic lysis, higher = more signal, called active from +8 up or from −8 down
[6] = plasmodial surface anion channel blockers, osmotic lysis – cell-based, P. falciparum Indochina, OD700, 18 h, primary screen (AID 1157); settings: P. falciparum Indochina infected erythrocytes, osmotic lysis OD700, 18 h; higher = more signal, called active from +8 up or from −8 down
[7] = S6 kinase pathway phospho-S6 level changes – cell-based, A549, cytoblot, luminescence, serum-stimulated, primary screen (AID 1158); settings: 5 h, higher = more signal;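 also: serum-stimulated A549 lung adenocarcinoma cells; signal is phosphorylated S6 detected by cytoblot immunostaining with HRP secondary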
[8] = biological target: NADPH oxidase 2 (Homo sapiens) (UniProt P04839); assay: compounds shifting NOX2 Amplex Red fluorescence – cell-based, HEK293-NOX2, PMA-stimulated, NOX inhibitor project, primary screen (AID 1159); settings: 45 min, higher = more signal, called active from +8 up or from −8 down; also: test concentration not given here
[9] = biological target: NADPH oxidase 4 (Homo sapiens) (UniProt Q9NPH5); assay: compounds shifting NOX4 Amplex Red fluorescence – cell-based, HEK293-NOX4, tetracycline-induced, NOX inhibitor project, primary screen (AID 1160); settings: HEK293-NOX4, Amplex Red H2O2 fluorescence, 45 min; higher = more signal, called active from +8 up or from −8 down
[10] = biological target: NADPH oxidase 5 (Homo sapiens) (UniProt Q96PH1); assay: compounds shifting NOX5 Amplex Red fluorescence – cell-based, HEK293-NOX5, NOX inhibitor project, primary screen (AID 1161); settings: HEK293-NOX5, ionomycin, 45 min, higher = more signal
[11] = compound effects on lung adenocarcinoma cell viability – A549, calcein-AM fluorescence, 48 h, basal, profiling panel (AID 1162); settings: higher = more signal; also: test concentration not given here
[12] = compound effects on differentiated 3T3-L1 adipocyte viability – cell-based, 3T3-L1 adipocytes, calcein-AM fluorescence, 48 h, basal, profiling panel (AID 1163); settings: 3T3-L1 adipocytes viability, higher = more signal; also: test concentration not given here
[13] = compound effects on hepatocellular carcinoma cell viability – HepG2, calcein-AM fluorescence, 48 h, basal, profiling panel (AID 1164); settings: higher = more signal; also: test concentration not given here
[14] = compound effects on multiple myeloma cell viability – MM1S, calcein-AM fluorescence, 48 h, basal, profiling panel (AID 1165); settings: higher = more signal;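 also: viability of MM1S multiple myeloma cells under basal unstimulated conditions; test concentration not given here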
[15] = calcein-AM signal in unstimulated myeloma cells – cell-based, calcein-AM fluorescence, 48 h, PK04 Diversity Set, profiling panel (AID 1166); settings: RPMI8226 myeloma viability, higher = more signal;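 also: cells grown under basal conditions without added stimulus; test concentration not given here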
[16] = JC-1 mitochondrial signal, unstimulated HepG2 cells – cell-based, JC-1 fluorescence, 24 h, 100 nL compound, profiling panel (AID 1167); settings: HepG2 mitochondrial potential, higher = more signal; also: test concentration not given here
[17] = JC-1 mitochondrial signal, unstimulated adipocytes – cell-based, JC-1 fluorescence, 3T3-L1 adipocytes, 24 h, 100 nL compound, profiling panel (AID 1168); settings: JC-1 mitochondrial fluorescence, higher = more signal, called active from +8 up or from −8 down; also: test concentration not given here
[18] = JC-1 mitochondrial signal, unstimulated myeloma cells – cell-based, JC-1 fluorescence, RPMI8226, 24 h, 100 nL compound, profiling panel (AID 1169); settings: JC-1 mitochondrial potential fluorescence, higher = more signal; also: test concentration not given here
[19] = JC-1 mitochondrial signal, unstimulated MM1S myeloma – cell-based, JC-1 fluorescence, 24 h, 100 nL compound, profiling panel (AID 1170); settings: MM1S mitochondrial potential, higher = more signal; also: test concentration not given here
[20] = resazurin metabolic signal in A549 cells – cell-based, resazurin fluorescence, 24 h, PK04 Diversity Set, profiling panel (AID 1171); settings: A549 viability, higher = more signal, called active from +8 up or from −8 down; also: test concentration not given here

NADPH oxidase 2 (Homo sapiens), sequence (P04839 whole entry, looked up): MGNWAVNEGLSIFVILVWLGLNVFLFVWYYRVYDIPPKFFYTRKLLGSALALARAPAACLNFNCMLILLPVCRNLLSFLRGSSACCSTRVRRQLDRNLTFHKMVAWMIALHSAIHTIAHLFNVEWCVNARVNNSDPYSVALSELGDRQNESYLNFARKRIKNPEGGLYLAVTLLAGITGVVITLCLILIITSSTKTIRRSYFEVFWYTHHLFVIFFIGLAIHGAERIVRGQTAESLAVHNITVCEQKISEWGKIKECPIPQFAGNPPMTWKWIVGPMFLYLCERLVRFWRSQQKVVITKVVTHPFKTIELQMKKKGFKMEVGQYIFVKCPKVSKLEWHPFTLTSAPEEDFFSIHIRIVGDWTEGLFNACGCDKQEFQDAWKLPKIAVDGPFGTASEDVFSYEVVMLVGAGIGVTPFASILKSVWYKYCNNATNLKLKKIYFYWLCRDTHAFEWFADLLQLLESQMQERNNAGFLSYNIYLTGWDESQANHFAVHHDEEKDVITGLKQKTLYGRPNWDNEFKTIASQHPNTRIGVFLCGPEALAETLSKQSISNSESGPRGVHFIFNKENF
NADPH oxidase 5 (Homo sapiens), sequence (Q96PH1 whole entry, looked up): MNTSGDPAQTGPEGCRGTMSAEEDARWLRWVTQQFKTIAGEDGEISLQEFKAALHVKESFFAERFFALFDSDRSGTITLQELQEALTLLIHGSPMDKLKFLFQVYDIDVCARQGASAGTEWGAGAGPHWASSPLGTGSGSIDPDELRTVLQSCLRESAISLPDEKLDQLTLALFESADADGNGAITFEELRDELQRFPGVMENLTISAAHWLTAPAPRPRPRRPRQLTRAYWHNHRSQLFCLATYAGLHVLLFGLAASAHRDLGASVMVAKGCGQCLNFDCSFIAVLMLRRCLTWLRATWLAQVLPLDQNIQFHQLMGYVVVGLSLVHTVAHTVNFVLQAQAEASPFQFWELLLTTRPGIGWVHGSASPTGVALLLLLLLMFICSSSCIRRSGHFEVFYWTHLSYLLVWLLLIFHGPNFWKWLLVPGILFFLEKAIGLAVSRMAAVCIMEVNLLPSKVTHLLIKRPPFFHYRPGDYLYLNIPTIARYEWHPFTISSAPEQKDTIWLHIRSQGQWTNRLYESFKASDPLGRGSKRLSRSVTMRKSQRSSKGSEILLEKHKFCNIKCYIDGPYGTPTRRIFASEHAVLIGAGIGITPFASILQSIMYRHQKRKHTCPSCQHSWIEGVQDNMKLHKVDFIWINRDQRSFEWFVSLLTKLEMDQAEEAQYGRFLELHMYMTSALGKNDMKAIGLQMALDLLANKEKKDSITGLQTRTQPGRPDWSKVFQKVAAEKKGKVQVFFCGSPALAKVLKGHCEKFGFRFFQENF
NADPH oxidase 4 (Homo sapiens), sequence (Q9NPH5 whole entry, looked up): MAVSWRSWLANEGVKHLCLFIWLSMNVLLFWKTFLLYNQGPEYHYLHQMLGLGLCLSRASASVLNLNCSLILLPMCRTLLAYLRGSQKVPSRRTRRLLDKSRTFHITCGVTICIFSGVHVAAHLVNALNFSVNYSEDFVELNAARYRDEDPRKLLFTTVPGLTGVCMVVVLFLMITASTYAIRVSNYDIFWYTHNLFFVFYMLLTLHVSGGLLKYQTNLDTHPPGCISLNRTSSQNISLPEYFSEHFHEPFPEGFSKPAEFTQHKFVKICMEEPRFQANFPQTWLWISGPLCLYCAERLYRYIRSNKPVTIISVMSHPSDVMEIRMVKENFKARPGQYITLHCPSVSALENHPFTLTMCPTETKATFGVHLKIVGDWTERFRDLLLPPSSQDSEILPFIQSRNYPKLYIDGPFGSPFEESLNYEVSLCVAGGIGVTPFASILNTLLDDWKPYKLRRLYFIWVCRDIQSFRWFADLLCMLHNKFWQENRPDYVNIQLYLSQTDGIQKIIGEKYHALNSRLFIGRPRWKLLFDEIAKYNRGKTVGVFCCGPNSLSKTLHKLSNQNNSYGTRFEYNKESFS

SMILES | z-score [1] | composite z-score [2] | z-score [3] | z-score [4] | z-score [5] | z-score [6] | z-score [7] | z-score [8] | z-score [9] | z-score [10] | z-score [11] | z-score [12] | z-score [13] | z-score [14] | z-score [15] | z-score [16] | z-score [17] | z-score [18] | z-score [19] | z-score [20]
COC(=O)C1=CC(CCCO)=CC(C)N(Cc2cccc(OC(F)(F)F)c2)C=C1C(=O)OC (stereo not given) | -0.0692 (inactive) | 0.248 | 2.3 (inactive) | 0.192 (inactive) | 0.983 (inactive) | 0.5 (inactive) | -0.334 | 0.159 (inactive) | -0.317 (inactive) | 0.859 | 1.35 | 0.0937 | 0.966 | 0.403 | 0.286 | 1.12 | 0.612 (inactive) | -0.0402 | -0.645 | -0.149 (inactive)
C=C(CCCC)C(=O)CC[C@@H](OC(=O)c1cccnc1)c1ccc(OCCO)cc1 | -0.704 (inactive) | 0.178 | 20.2 (active) | 4.63 (inactive) | -0.367 (inactive) | 0.774 (inactive) | -0.58 | -1.3 (inactive) | -0.918 (inactive) | -1.39 | 0.67 | 0.866 | 0.376 | -3.34 | -2.89 | -0.279 | -0.188 (inactive) | -0.673 | -0.652 | 0.116 (inactive)
COCCCNC(=O)[C@@H]1c2ccccc2C(=O)N(C2Cc3ccccc3C2)[C@H]1c1ccc(CO)cc1 | 0.748 (inactive) | -0.0603 | 3.1 (inactive) | 1.18 (inactive) | 0.65 (inactive) | 0.476 (inactive) | -0.256 | -0.193 (inactive) | 0.444 (inactive) | -0.0459 | 1.12 | 0.275 | 0.165 | 0.155 | 0.261 | 2.94 | -0.17 (inactive) | 0.217 | 0.494 | 0.58 (inactive)
CCOC(=O)C1=C[C@@H](C(C)(C)C)N(S(=O)(=O)c2ccc(C)cc2)[C@H]1c1cccc(Cl)c1 | -1.11 (inactive) | 0.522 | 1.26 (inactive) | 1.03 (inactive) | 0.223 (inactive) | 0.39 (inactive) | -0.98 | -0.789 (inactive) | -0.842 (inactive) | 0.196 | -2.79 | -0.192 | -2.64 | -2.77 | -4.21 | 5.38 | 0.318 (inactive) | -1.14 | -2.3 | -1.12 (inactive)
COCCOC(=O)N1C(=O)[C@@]2(c3ccccc31)[C@H](c1ccccc1OCCO)N1[C@H](c3ccccc3)[C@H](c3ccccc3)OC(=O)[C@H]1[C@@H]2C(N)=O | -0.714 (inactive) | 0.221 | 3.59 (inactive) | 1.18 (inactive) | -0.463 (inactive) | 0.689 (inactive) | 0.231 | 1.88 (inactive) | 0.787 (inactive) | 0.212 | -1.59 | 0.61 | -1.85 | -3.32 | -4.57 | -0.88 | -0.27 (inactive) | -1.15 | -1.21 | -1.78 (inactive)
COc1ccc(C(O)C2C=CC3C(=O)N(c4ccccc4)C(=O)C3N2Nc2ccc(C(C)C)cc2)c2ccccc12 (stereo not given) | -0.534 (inactive) | 0.4 | 1.68 (inactive) | 1.35 (inactive) | 0.155 (inactive) | 1.27 (inactive) | -1.09 | 0.373 (inactive) | -2.59 (inactive) | -3.17 | 0.181 | -0.946 | 0.301 | -0.419 | 0.129 | -0.783 | 0.0228 (inactive) | -0.293 | -0.154 | -0.64 (inactive)
CCCCNC(=O)c1ccc(C#C[Si](C(C)C)(C(C)C)C(C)C)c(OC(C)=O)c1 | -0.52 (inactive) | -0.0518 | 0.964 (inactive) | 0.272 (inactive) | 0.551 (inactive) | 0.158 (inactive) | 0.152 | 1.26 (inactive) | 0.355 (inactive) | 0.458 | -0.487 | 0.95 | -2.45 | -2.22 | -4.09 | -2.34 | -0.281 (inactive) | -1.1 | -1.04 | -0.363 (inactive)
CC(C)CNC(=O)[C@@H]1c2ccccc2C(=O)N(C2CCCCC2)[C@H]1c1ccc(CO)cc1 | 3.5 (inactive) | 0.259 | 1.36 (inactive) | 0.387 (inactive) | 0.472 (inactive) | -0.288 (inactive) | 1.24 | -0.318 (inactive) | 1.42 (inactive) | 0.297 | 2.93 | 0.258 | 1.41 | 0.0402 | 0.424 | 4.35 | 1.16 (inactive) | 0.301 | -0.605 | 2.26 (inactive)
COc1ccc(C#Cc2ccc3c(c2)[C@]2(C(=O)N3)[C@H](C(=O)Nc3nc4ccccc4s3)[C@H]3C(=O)O[C@H](c4ccccc4)[C@H](c4ccccc4)N3[C@@H]2c2ccccc2OCCO)cc1 | 2.86 (inactive) | -0.118 | 2.32 (inactive) | 2.07 (inactive) | -0.279 (inactive) | -0.442 (inactive) | 0.81 | 1.91 (inactive) | -0.0532 (inactive) | 0.268 | 0.609 | 1.61 | 0.211 | -0.708 | -0.451 | -2.79 | 3.69 (inactive) | -1.03 | -1.27 | -0.801 (inactive)
